The text below walks through data of PubChem BioAssay AID435005 (Broad Institute, 2010).

The campaign covered roughly 300,000 compounds. About 2,400 (0.8%) were called active. The entries come from a sample that favours actives as a whole. Unmarked numbers belong to inactive results.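 Rule for the calls: active = Every replicate reaches about 75%, or at least half do and their mean reaches it too (limit read from the data); inconclusive = At least half of replicates reach the limit but their mean does not; inactive = Under half of replicates reach the limit.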

The assay can be described thus: INS-1E beta cell survival under cytokines – luminescence, primary screen (AID 435005).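 Note: 0% = cytokine-treated negative control wells and 100% = positive control rescue; higher means more ATP so stronger rescue from cytokine killing.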 To be noted: INS-1E cytokine-induced death, ATP luminescence, 48 h; active compounds read high; percent of positive-control rescue, neutral wells zero; concentration not given here.
`COc1ccc(S(=O)(=O)N2CCOCC2)cc1NC(=O)CSc1nnc(NC2CC2)s1`: the protection from apoptosis is 0.467%.

Take `Cc1ccccc1NCC(=O)N/N=C\c1ccc([N+](=O)[O-])s1`: the protection from apoptosis is 3.12%. The value for `CCOc1cc(N2CCOCC2)c(OCC)cc1NC(=O)c1cc(C)nc2ccccc12` was 7.08%. `Cc1cc(NC(=O)CN2C(=O)NC(CC(C)C)C2=O)no1` (stereo not given): the protection from apoptosis was -6.09%.

`CCCCCCCCCCOC(=O)Cn1c(COc2ccc(C)cc2)[n+](C)c2ccccc21`: the protection from apoptosis is 112% (active). Regarding `COc1ccccc1OCCNC(=O)C(CCSC)NC(=O)COc1ccccc1` (stereo not given), the protection from apoptosis is -1.66%. Regarding `C/C(N)=C(/C#N)C(=O)COC(=O)c1cc(-c2ccc(C)cc2)nc2ccccc12`, the protection from apoptosis is 80.7% (active). The result for `O=C(COC(=O)c1ccccn1)NNC(=O)c1ccc(Br)cc1` reads -13.1%. The result for `CCOc1ccc(-n2c(O)c(/C=N/Nc3nc(C)cc(C)n3)c3ccccc3c2=O)cc1` reads 83.2% (active); that for `COc1cc(NS(=O)(=O)c2ccc(NC(C)=O)cc2)cc(OC)c1`, 25.4%; that for `Cc1ccccc1NC(=O)CSC(=O)c1ccccc1`, -2.98%.

On to `O=C(CNC(=O)c1n[nH]c2ccccc12)Nc1cc(Cl)ccc1Cl`, for which the protection from apoptosis is -6.41%.

As for `O=C(NC(Nc1nc2ccc([N+](=O)[O-])cc2s1)(C(F)(F)F)C(F)(F)F)c1ccccc1`, the protection from apoptosis is 118% (active). The result for `COc1cccc2sc3cc(NCC[C@@H]4CCCN4C)ccc3c(=O)c12` reads -2.22%; that for `O=C(c1ccccc1)N1CCN(c2ccc([N+](=O)[O-])c(NCc3ccco3)c2)CC1`, 13.2%; that for `O=C(/C=C/c1ccc([N+](=O)[O-])o1)NNC(=O)c1ccc(F)cc1`, 93.8% (active). The result for `O=C1C=C(c2cc(C(F)(F)F)cc(C(F)(F)F)c2)C[C@@H](c2ccc3c(c2)OCO3)C1` reads 7.25%. The value for `CC(Sc1nnc(C2CC2)n1C1CC1)C(=O)Nc1ccc(C(N)=O)cc1` (stereo not given) was -0.98%; that for `Cc1cccc(NC(=O)Nc2nnc(-c3ccccc3)o2)c1` was -2.12%; that for `Cc1ccc(SCc2c(C(=O)N/N=C/c3cccnc3)nnn2-c2nonc2N)cc1` was -3.56%. For the compound `CCN(CC)CCCN=Cc1c(O)n(-c2ccc(C)cc2)c(=O)c2ccccc12`, the protection from apoptosis is -3.92%. The value for `COc1ccc(-c2csc(NC(=O)COC(=O)Cc3ccc(Cl)cc3Cl)n2)cc1` was 2.13%. The value for `CC[C@H]1CN2CCc3cc(OC)c(OC)cc3[C@@H]2C[C@@H]1C[C@H]1NCCc2cc(OC)c(OC)cc21` was 81.8% (active). The result for `COc1ccc(CCNC(=O)COC(=O)Cc2ccccc2F)cc1` reads -2.5%; that for `Cc1ccc(N2C(=O)N3[C@@H]4c5ccccc5OC[C@@H]4[C@@H](c4ccccc4)[C@@]3(C)C2=O)cc1`, -1.96%; that for `CC(C)CC1NC(=O)c2cc(Cl)ccc2-n2c1nc1ccccc1c2=O` (stereo not given), -3.6%. As for `COc1ccc(Nc2ccc([N+](=O)[O-])cn2)cn1`, the protection from apoptosis was -4.41%.

As for `COc1cc(/C=C/C(=O)Nc2ccc(OC)c(S(=O)(=O)N3CCOCC3)c2)ccc1OCC#N`, the protection from apoptosis was 4.79%. In the case of `Cc1cc(C)n(-c2c(F)c(F)c(COC(=O)c3ccccc3)c(F)c2F)n1`, the protection from apoptosis is 3.67%.

Regarding `Cc1ccc(Nc2c3c(nc4ccccc24)CCC3)cc1`, the protection from apoptosis was 82.4% (active).

Take `CCOc1cc(N2CCOCC2)c(OCC)cc1NC(=O)COc1cccc(Cl)c1`: the protection from apoptosis is 0.61%. The result for `C=CC[C@H](CC(=O)OC(C)(C)C)C(=O)OC[C@H]1CCCN1C(=O)[C@H](CC=C)CC(=O)N(CCO)Cc1ccccc1` reads 5.16%; that for `Clc1cccc(N=C2NN=C(c3ccc4c(c3)OCCO4)CS2)c1`, 83.6% (active); that for `CCOc1ccccc1Nc1nnc(SCC(=O)NCC2CCCO2)s1` (stereo not given), -3.28%. As for `Cc1ccc(NC(=O)/C(=C/c2ccc([N+](=O)[O-])cc2)NC(=O)c2ccccc2)cc1`, the protection from apoptosis was -0.596%.

With `Oc1ccc(Br)cc1/C=N/Nc1ccccn1`, the protection from apoptosis is 133% (active). The value for `O=C(NCc1ccc2c(c1)OCO2)c1cc([N+](=O)[O-])ccc1N1CCOCC1` was 12.9%; that for `CN1CCN(c2nc3c(c(=O)[nH]c(=O)n3C)n2Cc2cccc3ccccc23)CC1` was 2.14%; that for `O=C(NC1CCCC1)C(=O)c1c[nH]c2ccccc12` was -2.17%. The value for `CCS(=O)(=O)c1ccc2oc(SCC(=O)N3c4ccccc4CC3C)nc2c1` (stereo not given) was -3.73%.

Take `COc1cc2nc(Cl)nc(NCCO)c2cc1OC`: the protection from apoptosis is -1.61%. The value for `C#CCOCCOCCOCCNc1nc(N2CCN(C(=O)[C@H](CO)n3cc([C@@H](N)C(C)C)nn3)CC2)nc(N2CCN(C(=O)[C@H](CCC(=O)O)n3cc([C@@H](N)[C@H](C)CC)nn3)CC2)n1` was -6.94%; that for `S=c1[nH]nc(-c2cc(-c3ccccc3)n[nH]2)n1/N=C/c1c2ccccc2cc2ccccc12` was 10.1%; that for `CC1O[C@H](OC2C(COC3OC(CO)C(O)[C@H](O)C3O)OC(OC3CC[C@]4(C)C(CC[C@@]5(C)[C@@H]4C=C[C@]46OC[C@@]7(CCC(C)(C)C[C@H]74)C(O)C[C@@]56C)C3(C)C)C(O)C2O)C(O)C(O)C1O` (stereo not given in full) was -6.92%. The value for `Cc1ccc(OCCCn2c(=O)oc3ccccc32)cc1` was 1.16%. The value for `C[C@H]1COC(=O)[C@H](CC(=O)OC(C)(C)C)C/C=C\C[C@@H](CC(=O)N[C@H](CO)Cc2ccccc2)C(=O)N1` was 0.417%. As for `CCCN(CC(=O)Nc1ccccc1C)C(=O)c1ccc2[nH]c3c(c2c1)CC(C)CC3` (stereo not given), the protection from apoptosis is 8.11%. The value for `Oc1c(CN2CCCC2)cc(COCc2ccccc2)c2cccnc12` was 73%; that for `CCCc1ccc(-c2csc(NC(=O)Cc3cccs3)n2)cc1` was 6.06%; that for `CCOC(=O)COc1ccc([N+](=O)[O-])cc1` was -8.02%.

On to `COc1ccc(OCC(=O)NNC(=O)C2CCC2)cc1`, for which the protection from apoptosis was -4.44%. The result for `Oc1cccc(/C=N/Nc2ccc(Cl)nn2)c1O` reads 107% (active); that for `Cc1ccc(Nc2ccccc2N)cc1`, -7.56%.

Consider `Cc1ccc(-c2nn(-c3ccccc3)cc2/C=C/C(=O)Nc2cccc(S(N)(=O)=O)c2)cc1`, for which the protection from apoptosis is 120% (active). The result for `C[C@H](CO)N1C[C@H](C)[C@@H](CN(C)C(=O)NC2CCCCC2)Oc2ccc(NC(=O)c3ccncc3)cc2C1=O` reads -8.1%; that for `O=C(Nc1ccon1)c1nc[nH]c1C(=O)NCc1ccccc1`, 2.59%; that for `NC(=O)c1c(Nc2nc3c(F)cccc3s2)sc2c1CCCC2`, -4.14%. The result for `COc1ccc(Cc2nc(-c3ccccn3)no2)cc1OC` reads 4.66%; that for `CC(=O)Nc1ccc(NC(=O)COc2ncnc3ccccc23)cc1`, 1.06%; that for `Cc1nc2ccccc2cc1OCc1ccc(F)cc1`, 95.4% (active). The result for `Cc1cc(C)nc(N/N=C/c2c(CO)cnc(C)c2O)n1` reads -3.01%; that for `COC(=O)[C@]1(Cc2ccccc2)N[C@H](CN(C)S(=O)(=O)c2ccc(F)cc2)[C@@H]2C(=O)N(Cc3ccccc3)C(=O)[C@@H]21`, 10.3%. Take `COc1ccc(S(=O)(=O)N2CCCCC2)cc1NC(=O)COc1ccccc1`: the protection from apoptosis was 3.1%. In the case of `Cn1nccc1C(=O)NC1CCCc2c1cnn2-c1ccc(F)cc1F` (stereo not given), the protection from apoptosis was 132% (active). Turning to `O=C(CN1C(=O)NC2(CCCC2)C1=O)Nc1cc(C(F)(F)F)ccc1N1CCOCC1`, the protection from apoptosis is 1.66%. The result for `COCCN(Cc1ccccc1)C(=O)Cc1ccc(S(=O)(=O)N2CCOCC2)s1` reads -6.29%; that for `CC(=O)C[C@H](O)CC(=O)[C@@H]1OC(=O)[C@@H](C)C/C=C\Cc2ccccc21`, -6.43%; that for `O=C(N/N=C/c1ccc(OC(=O)c2ccccc2Cl)cc1)c1ccc(O)cc1`, -1.66%. Regarding `Cc1cc(C)cc(OCC(=O)Nc2ccc(N3CCOCC3)cc2N2CCOCC2)c1`, the protection from apoptosis was 1.95%. Take `COc1ccc(CNC(=O)COC(=O)C(CCSC)N2C(=O)c3ccccc3C2=O)cc1` (stereo not given): the protection from apoptosis is -1.57%. In the case of `O=C1NC[C@@H](c2ccccc2)OC(=O)[C@H](Cc2ccc(F)cc2)CC/C=C/C[C@H]1CC(=O)N(CCO)Cc1ccccc1`, the protection from apoptosis is 5.81%. The value for `Cc1[nH]n(-c2ccc([N+](=O)[O-])cc2)c(=O)c1C=NCCN1CCN(C(=O)c2ccccc2F)CC1` was 48.6%; that for `Cc1ccc(/C=C/C(=O)OCC(=O)NCc2ccc(Cl)cc2)o1` was 0.631%; that for `C=CC(COCc1ccccc1)N(CC(=O)OC)S(=O)(=O)c1cc(Br)ccc1OC` (stereo not given) was 1.07%. In the case of `COc1ccc(C(=O)NCC2CCCCC2)cc1S(=O)(=O)N1CCCC1`, the protection from apoptosis is -0.303%. Turning to `CCCCCCCCCCOC(=O)Cn1c(COc2cccc(OC)c2)[n+](C)c2ccccc21`, the protection from apoptosis was 109% (active). The value for `Fc1ccccc1COc1cccc2cccnc12` was -7.41%.

`Cc1ccc(C(=O)Nc2ccc3c(c2)OCCO3)cc1S(=O)(=O)N1CCOCC1`: the protection from apoptosis was 10.2%. With `O=C(Nc1cc(S(=O)(=O)Nc2ccc(Cl)cc2)ccc1O)c1ccc(F)cc1F`, the protection from apoptosis is 3.17%. The value for `Cc1ccc(Cl)cc1NC(=O)c1ccccn1` was -1.51%. The value for `C/C(=N\NS(=O)(=O)c1ccccc1)c1c(O)cc(C)oc1=O` was -4%. The result for `Cn1nccc1C(=O)NC1CCCc2c1cnn2-c1ccccc1F` (stereo not given) reads 111% (active). Take `Nc1ccc(Nc2ccccc2)cc1`: the protection from apoptosis is 78% (active). The value for `CC(Sc1ccccc1F)C(=O)Nc1cccc(S(=O)(=O)N2CCOCC2)c1` (stereo not given) was -3.25%. As to `CCCCCCCCn1c2c(c(=N)c3c1CCC3)CCCC2`, the protection from apoptosis was 99.8% (active).
